Calls of active or inactive are those of the source. The calls were made as follows: active = hit-call score of the fitted dose curve at least 0.9, where 1 is the maximum; inactive = score below 0.9.
Legend:
Settings in all cases: mRNA level, 48 h; actives raise or lower the signal
CYP3A5 (gene 1577) = assay: LTEA_HepaRG_CYP3A5: Life Technologies and Expression Analysis (LTEA) Assay for CYP3A5 using HepaRG (AID 2283493)
How it was run: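 Readout was CYP3A5 mRNA by qRT-PCR. HepaRG cultures were exposed for 48 h in serum-free induction medium to chemicals at up to 100 uM, and responses were fitted in both directions relative to DMSO vehicle.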

[1] = read-out: Fatty Acid-Binding Protein 1 (FABP1), FABP1 (gene 2168); assay: LTEA_HepaRG_FABP1: Life Technologies and Expression Analysis (LTEA) Assay for Fatty Acid-Binding Protein 1 (FABP1) using HepaRG (AID 2283494)
How it was run: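 FABP1 expression by TaqMan qRT-PCR, normalised to three housekeeping genes, in HepaRG cells after 48 h chemical treatment. Eight-point half-log series topping at 100 uM in 0.5% DMSO, duplicates; gain or loss fitted relative to vehicle.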

[2] = read-out: Cytochrome P450 4A22 (Homo sapiens) (UniProt Q5TCH4); assay: LTEA_HepaRG_CYP4A22: Life Technologies and Expression Analysis (LTEA) Assay for Cytochrome P450 4A22 (CYP4A22) using HepaRG (AID 2283495)
How it was run: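 HepaRG, 48 h post-plating -> serum-free induction medium; dosed 48 h, duplicate, 8 conc. (100 uM top, half-log), 0.5% DMSO. Readout: CYP4A22 mRNA by qRT-PCR, ACTB/GAPDH/POLR2A normalization; gain/loss fit relative to DMSO.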

[3] = read-out: Cytochrome P450 7A1 (Homo sapiens) (UniProt P22680); assay: LTEA_HepaRG_CYP7A1: Life Technologies and Expression Analysis (LTEA) Assay for Cytochrome P450 7A1 (CYP7A1) using HepaRG (AID 2283496)
How it was run: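 Using 0.5% DMSO as vehicle and baseline, chemicals were tested in duplicate over an 8-point range from 100 uM on HepaRG cells for 48 h; qRT-PCR signals were normalised to ACTB, GAPDH and POLR2A.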

[4] = read-out: Glutathione S-Transferase (GSTA2), GSTA2 (gene 2939); assay: LTEA_HepaRG_GSTA2: Life Technologies and Expression Analysis (LTEA) Assay for Glutathione S-Transferase (GSTA2) using HepaRG (AID 2283497)
How it was run: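 GSTA2 transcript levels came from Fluidigm TaqMan qRT-PCR normalized to three housekeeping genes, fitted in both directions against DMSO. HepaRG cultures received chemicals for 48 h in serum-free induction medium (0.5% DMSO), 8 half-log concentrations up to 100 uM, duplicate.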

[5] = read-out: Glutamate-cysteine ligase catalytic (GCLC), GCLC (gene 2729); assay: LTEA_HepaRG_GCLC: Life Technologies and Expression Analysis (LTEA) Assay for Glutamate-cysteine ligase catalytic (GCLC) using HepaRG (AID 2283498)
How it was run: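 Expression by TaqMan qRT-PCR, normalized to three housekeeping genes (ACTB, GAPDH, POLR2A), with up- or down-regulation fitted against DMSO. HepaRG cells dosed in duplicate for 48 h with 8 half-log concentrations up to 100 uM, vehicle 0.5% DMSO.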

[6] = read-out: growth arrest and DNA damage 45 (GADD45G), GADD45G (gene 10912); assay: LTEA_HepaRG_GADD45G: Life Technologies and Expression Analysis (LTEA) Assay for growth arrest and DNA damage 45 (GADD45G) using HepaRG (AID 2283499)
How it was run: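 HepaRG, 48 h exposure, top 100 uM, half-log 8-point series, 0.5% DMSO vehicle, duplicates. Readout: GADD45G transcript by qRT-PCR (Fluidigm array), housekeeping-normalised (ACTB/GAPDH/POLR2A). Bidirectional curve fit vs DMSO baseline.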

[7] = read-out: Glutathione S-transferase M3 (GSTM3), GSTM3 (gene 2947); assay: LTEA_HepaRG_GSTM3: Life Technologies and Expression Analysis (LTEA) Assay for Glutathione S-transferase M3 (GSTM3) using HepaRG (AID 2283501)
How it was run: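 qRT-PCR read-out of GSTM3 transcript, normalized to three housekeeping genes, from human HepaRG cells after 48 h chemical exposure. Eight-point half-log series, top 100 uM, 0.5% DMSO vehicle; gain or loss fitted relative to DMSO baseline.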

[8] = read-out: Heat shock 70 kDa protein 1 (HSPA1A), gene 3303; assay: LTEA_HepaRG_HSPA1A: Life Technologies and Expression Analysis (LTEA) Assay for Heat shock 70 kDa protein 1 (HSPA1A) using HepaRG (AID 2283502)
How it was run: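 An oxidative-stress marker readout: HepaRG cells treated 48 h in duplicate with an eight-point series (highest 100 uM) had HSPA1A mRNA quantified by TaqMan qRT-PCR. Activity was fitted in both directions using 0.5% DMSO as baseline.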

[9] = read-out: Hypoxia-inducible factor 1-alpha (Homo sapiens) (UniProt Q16665); assay: LTEA_HepaRG_HIF1A: Life Technologies and Expression Analysis (LTEA) Assay for Hypoxia-inducible factor 1 (HIF1A) Trancription factor using HepaRG (AID 2283503);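 also: HIF1A transcript by TaqMan qRT-PCR normalized to ACTB GAPDH and POLR2A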
How it was run: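 Gain- or loss-of-signal HIF1A mRNA changes are fitted against a DMSO baseline. HepaRG cultures receive eight concentrations, highest 100 uM, for 48 h in serum-free induction medium with 0.5% DMSO.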

HGF (gene 3082) = assay: LTEA_HepaRG_HGF: Life Technologies and Expression Analysis (LTEA) Assay for Hepatocyte Growth Facto (HGF) using HepaRG (AID 2283505)
How it was run: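 HepaRG, 48 h dosing, 8-pt half-log series from 100 uM in 0.5% DMSO, duplicates. Readout: TaqMan qRT-PCR of HGF mRNA, housekeeping-normalized; bidirectional curve fit vs DMSO baseline.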

[10] = read-out: Insulin Like Growth Factor 1 (IGF1), IGF1 (gene 3479); assay: LTEA_HepaRG_IGF1: Life Technologies and Expression Analysis (LTEA) Assay for Insulin Like Growth Factor 1 (IGF1) using HepaRG (AID 2283506)
How it was run: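 Endpoint: IGF1 mRNA change by qRT-PCR, housekeeping-normalized, fitted bidirectionally relative to 0.5% DMSO vehicle. Human HepaRG cells were treated 48 h in serum-free induction medium, eight half-log concentrations topping at 100 uM.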

[11] = read-out: Intercellular Adhesion Molecule 1 (ICAM1), ICAM1 (gene 3383); assay: LTEA_HepaRG_ICAM1: Life Technologies and Expression Analysis (LTEA) Assay for Intercellular Adhesion Molecule 1 (ICAM1) using HepaRG (AID 2283507)
How it was run: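 HepaRG, 48 h exposure, 8-pt half-log series from 100 uM, 0.5% DMSO vehicle, duplicates. Readout: TaqMan qRT-PCR mRNA, housekeeping-normalized (ACTB/GAPDH/POLR2A). Bidirectional curve fit vs DMSO baseline.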

[12] = read-out: Insulin-like growth factor-binding protein 1 (IGFBP1), IGFBP1 (gene 3484); assay: LTEA_HepaRG_IGFBP1: Life Technologies and Expression Analysis (LTEA) Assay for Insulin-like growth factor-binding protein 1 (IGFBP1) using HepaRG (AID 2283508)
How it was run: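 qRT-PCR mRNA read-out (TaqMan, Fluidigm array), normalised to three housekeeping genes; HepaRG cells, 48 h exposure, 8-pt half-log series from 100 uM, 0.5% DMSO vehicle; bidirectional curve fit vs DMSO baseline.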

[13] = read-out: Interleukin 6 (IL6), IL6 (gene 3569); assay: LTEA_HepaRG_IL6: Life Technologies and Expression Analysis (LTEA) Assay for Interleukin 6 (IL6) using HepaRG (AID 2283509)
How it was run: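 Transcript levels, normalized to three housekeeping genes, were quantified by qRT-PCR after 48 h chemical treatment of HepaRG cells. Eight-point half-log series from 100 uM in 0.5% DMSO, duplicates. Fitted both directions against DMSO baseline.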

[14] = read-out: 3-Hydroxy-3-Methylglutaryl-CoA Synthase 2 (HMGCS2), HMGCS2 (gene 3158); assay: LTEA_HepaRG_HMGCS2: Life Technologies and Expression Analysis (LTEA) Assay for 3-Hydroxy-3-Methylglutaryl-CoA Synthase 2 (HMGCS2) using HepaRG (AID 2283504)
How it was run: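 qRT-PCR read-out of HMGCS2 transcript, normalised to three housekeeping genes, in HepaRG cells after 48 h chemical exposure. Eight-point curves from 100 uM, half-log dilutions, 0.5% DMSO vehicle; gain or loss fitted relative to DMSO baseline.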

[15] = read-out: Potassium channel subfamily K member 1 (KCNK1), KCNK1 (gene 3775); assay: LTEA_HepaRG_KCNK1: Life Technologies and Expression Analysis (LTEA) Assay for Potassium channel subfamily K member 1 (KCNK1) using HepaRG (AID 2283511)
How it was run: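 KCNK1 transcript measured by TaqMan qRT-PCR against three housekeeping genes, after HepaRG cells were treated 48 h with eight half-log concentrations (top 100 uM, 0.5% DMSO). Curves fitted bidirectionally relative to vehicle.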

[16] = read-out: Interleukin 6 Receptor (IL6R), IL6R (gene 3570); assay: LTEA_HepaRG_IL6R: Life Technologies and Expression Analysis (LTEA) Assay for Interleukin 6 Receptor (IL6R) using HepaRG (AID 2283510)
How it was run: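 In this HepaRG screen, test chemicals act on cells for 48 h at up to 100 uM (eight half-log points, duplicate wells). IL6R expression is quantified by qRT-PCR after normalization to ACTB, GAPDH and POLR2A, with DMSO as baseline.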

Measured: AC50

Chain of Hypoxia-inducible factor 1-alpha (Homo sapiens) (Q16665 whole entry, looked up): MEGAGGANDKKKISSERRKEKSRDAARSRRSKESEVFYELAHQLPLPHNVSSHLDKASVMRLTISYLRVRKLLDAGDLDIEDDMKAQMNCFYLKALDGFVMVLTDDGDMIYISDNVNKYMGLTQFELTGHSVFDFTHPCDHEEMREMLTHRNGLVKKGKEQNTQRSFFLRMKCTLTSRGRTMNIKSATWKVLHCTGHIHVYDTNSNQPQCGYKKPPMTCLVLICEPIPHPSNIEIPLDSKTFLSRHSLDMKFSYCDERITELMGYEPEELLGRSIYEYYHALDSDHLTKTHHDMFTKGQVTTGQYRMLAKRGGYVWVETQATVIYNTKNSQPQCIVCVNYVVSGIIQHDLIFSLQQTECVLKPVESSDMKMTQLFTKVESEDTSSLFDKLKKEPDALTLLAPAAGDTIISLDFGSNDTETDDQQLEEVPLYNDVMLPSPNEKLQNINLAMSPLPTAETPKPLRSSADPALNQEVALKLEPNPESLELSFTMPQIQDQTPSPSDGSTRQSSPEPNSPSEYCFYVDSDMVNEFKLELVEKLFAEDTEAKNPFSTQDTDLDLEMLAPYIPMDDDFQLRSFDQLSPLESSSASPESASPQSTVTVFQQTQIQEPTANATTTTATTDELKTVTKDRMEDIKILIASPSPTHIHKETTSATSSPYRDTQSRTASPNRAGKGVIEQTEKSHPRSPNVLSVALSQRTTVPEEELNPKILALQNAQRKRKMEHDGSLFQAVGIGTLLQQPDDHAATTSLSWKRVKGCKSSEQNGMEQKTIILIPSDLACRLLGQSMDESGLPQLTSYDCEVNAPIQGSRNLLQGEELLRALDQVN

CC(C)(C)C(O)/C(=C\c1ccc(Cl)cc1Cl)n1cncn1 (configuration not stated)
inactive: CYP3A5 (gene 1577) | [7] | HGF (gene 3082)
active: [1] 30.5 µM | [2] 21.1 µM | [3] 32.6 µM | [4] 27.3 µM | [5] 81.5 µM | [6] 29.5 µM | [8] 93.3 µM | [9] 82.3 µM | [10] 91.2 µM | [11] 50 µM | [12] 56.9 µM | [13] 94.6 µM

CC1(C)C(C=C(Cl)Cl)C1C(=O)OC(C#N)c1ccc(F)c(Oc2ccccc2)c1 (configuration not stated)
inactive: CYP3A5 (gene 1577) | [1] | [2] | [3] | [4] | [5] | [6] | [7] | [8] | [9] | HGF (gene 3082) | [10] | [11] | [12] | [13]

CNC(=O)Oc1ccccc1OC(C)C
inactive: CYP3A5 (gene 1577) | [1] | [2] | [4] | [5] | [6] | [7] | [8] | [9] | [14] | HGF (gene 3082) | [10] | [11] | [12] | [13] | [15]

COP(=S)(OC)Oc1ccc(SC)c(C)c1
inactive: CYP3A5 (gene 1577) | [1] | [2] | [3] | [4] | [5] | [6] | [7] | [8] | [9] | HGF (gene 3082) | [10] | [11] | [12] | [13]

CCC(C)Nc1c([N+](=O)[O-])cc(C(C)(C)C)cc1[N+](=O)[O-] (configuration not stated)
inactive: CYP3A5 (gene 1577) | [4] | [5] | [6] | [7] | [8] | [9] | HGF (gene 3082) | [11] | [12] | [13]
active: [1] 50 µM | [2] 38.7 µM | [3] 34.4 µM | [10] 48 µM

CN1CSC(=S)N(C)C1
inactive: CYP3A5 (gene 1577) | [1] | [2] | [3] | [4] | [5] | [6] | [7] | [8] | [9] | HGF (gene 3082) | [10] | [11] | [12] | [13] | [16]

— PubChem BioAssay (EPA / NIEHS)
